Data on 28 compounds can be found in PubChem BioAssay (Tox21).

Records with an inconclusive call do not appear. Activity calls are given as the source filed them. Calls follow the shape of the dose curve; as a rule, active = well fitted cell-killing curve with a large enough effect in the repeat runs; inconclusive = weak or mixed curves; inactive = flat fitted curve, though single readings scatter.
% is scaled to controls: 0 for no effect and ±100 for the full control effect.

The test in a line: qHTS assay to identify small molecule antagonists of the estrogen receptor beta (ER-beta) signaling pathway - cell viability counter screen (AID 1259382).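 Also: HEK293T cells carrying ER-beta-UAS-bla reporter stimulated with estradiol; nearly all actives have a fitted effect of over 55% in size.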 Conditions: ER-beta-UAS-bla HEK293T viability, CellTiter-Glo luminescence, 16 h; series mostly up to 92.4 µM; activity change, negative = cytotoxicity: at the top concentration. Put shortly: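 In this multiplexed counter screen, cells were seeded at 2,000 per well in medium with 2% charcoal-stripped FBS and incubated 6 hr before compound and 1nM final E2 were added. Sixteen hours later, ATP-based luminescence reported viability.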
On to `OC1OCCOC1O` (stereo not drawn), for which the “activity change, negative = cytotoxicity” value is 13.1% (inactive).
As for `CC(C)(CO)C(O)C(=O)NCCCO` (stereo not drawn), the figure is 7.95% (inactive).
The result for `CCC(C)C(C)=O` (stereo not drawn) reads -8.01% (inactive); that for `Cc1ccccc1C(N)=O`, -4.8% (inactive).
Turning to `CCCc1ccc(O)cc1`, the “activity change, negative = cytotoxicity” value was -4.57% (inactive).
As for `CCc1occc(=O)c1O`, the figure is 2.82% (inactive); as for `CC1(C)CC(OC(=O)CCCCCCCCC(=O)OC2CC(C)(C)NC(C)(C)C2)CC(C)(C)N1`, -21.6% [at 19 µM] (inactive); as for `CC1CC(=O)CC(C)(C)C1` (stereo not drawn), -0.182% (inactive).
Turning to `CCCCOC(=O)C(C)O` (stereo not drawn), the “activity change, negative = cytotoxicity” value was 0.998% (inactive).
For `CC1CCc2c(N3CCC(O)CC3)c(F)cc3c(=O)c(C(=O)O)cn1c23` (stereo not drawn), the “activity change, negative = cytotoxicity” value is -1.74% [at 42.5 µM] (inactive).
The result for `COP(=O)(O)OP(=O)(O)OC` reads -0.438% (inactive); that for `CCCC(=O)Nc1ccc(OCC(O)CNC(C)C)c(C(C)=O)c1` (stereo not drawn), -2.23% [at 42.5 µM] (inactive); that for `CN(C)C(C)(C)CO`, 3.02% (inactive).
As for `CC(C)Nc1ccccc1`, the figure is -5.18% (inactive); as for `C=CC/C=C/C`, 1.23% (inactive); as for `COc1ccc2c(c1)c1c3n2CCN(C)C3=NCC1`, 5.44% [at 42.5 µM] (inactive).
As for `CN(C)CCOC(=O)C(c1ccccc1)C1(O)CCCC1` (stereo not drawn), the figure is 0.883% [at 42.5 µM] (inactive).
`COC(=O)c1cc(Cl)cc(Cl)c1`: the “activity change, negative = cytotoxicity” value is 1.18% (inactive).
As for `CC1(C)[C@H]2CC[C@](C)(C2)[C@H]1O`, the “activity change, negative = cytotoxicity” value was 3.27% (inactive).
The result for `COCCc1ccccn1` reads 12.2% [at 42.5 µM] (inactive); that for `COC(=O)CCCCC(CCSS/C(CCO)=C(\C)N(C=O)Cc1cnc(C)nc1N)SC(C)=O` (stereo not drawn), 0.0401% [at 42.5 µM] (inactive); that for `CC12CCC(C1)C(C)(C)C2O` (stereo not drawn), -3.38% (inactive).
Consider `COc1cc(/C=C/C(N)=O)cc(OC)c1OC`, for which the “activity change, negative = cytotoxicity” value is 11.8% [at 42.5 µM] (inactive).
As to `CCOc1cccc(N)c1`, the “activity change, negative = cytotoxicity” value is -0.0905% (inactive).
The result for `CCOC(=O)CC1(C)OCC(C)O1` (stereo not drawn) reads 0.968% (inactive).
For the compound `Cc1cc(C)c(C(=O)O)c(C)c1`, the “activity change, negative = cytotoxicity” value was -1.57% (inactive).
As for `CCCSSCCC`, the figure is 1.34% (inactive); as for `CC(=O)OC1CCCCC1C(C)(C)C` (stereo not drawn), 0.117% (inactive).
